Most compounds without a hit are left out; they make up all but 0.39% or so of the library.
Pin1 inhibitor: human Pin1 inhibition | Pin1 FP peptide displacement, HiFluor488, 10 min | Potency, µM (series often up to 115 µM), inactives show at the highest dose activity, negative = inhibition, actives largely listed as inhibitors | 0.009% of 390,000 active | AID 504891; active = well fitted inhibition curve with a large enough effect in the polarisation, with a control signal flat, not every such curve was filed as active; inconclusive = small, poorly fitted or top-dose-only effect, or effect the other way, or a change in a side signal; inactive = no such curve, though single readings can be large or run the other way; the % refers to the polarisation; also: potency is read from the fitted curve at half-maximal effect; % is scaled to controls: 0 for no effect and ±100 for the full control effect
Target sequence (Q13526 whole entry, looked up): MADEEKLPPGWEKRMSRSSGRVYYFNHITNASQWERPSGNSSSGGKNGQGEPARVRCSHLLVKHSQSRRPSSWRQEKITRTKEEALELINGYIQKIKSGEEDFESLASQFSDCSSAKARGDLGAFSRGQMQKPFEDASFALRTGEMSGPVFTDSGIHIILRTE
A-T KAP1 phos: potential ataxia-telangiectasia treatment; F2112 A-T fibroblasts, KAP-1 phosphorylation AlphaLISA; neocarzinostatin DNA damage 30 min before lysis; Potency, µM (titrated, usually from 57.5 µM), for inactives: at the top dose activation, actives largely listed as activators; 0.19% of 320,000 active; also: potency is read from the fitted curve at half-maximal effect; % of control where 0% means no effect; nearly all actives have a fitted effect of over 45% in size
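hTERT-immortalized A-T patient fibroblasts (F2112), 500 cells/well in OPTI-MEM, 1% FBS, got compounds for 60 min, then NCS for 30 min at 37C. Lysates were then assayed for phospho-KAP-1 by AlphaLISA (anti-pKAP1 donor, anti-KAP1 acceptor beads), 6 hr at 25C.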
TSG101-PTAP inh: blocks PTAP/TSG101 interaction to inhibit HIV-1 budding | Q99816 | Fluorescence polarization, FITC-PTAP peptide / Tsg101 binding | Potency, µM (series often up to 115 µM), for inactives: at the top dose activity change, negative = inhibition, most hits filed as inhibitors | 340,000 tested, under 10 active; active = well fitted inhibition curve with a large enough effect in the main read-out, with a control signal flat, not every such curve was filed as active; inconclusive = small, poorly fitted or top-dose-only effect, or effect the other way, or a change in a side signal; inactive = no such curve, though single readings can be large or run the other way; also: potency is read from the fitted curve at half-maximal effect; % of control where 0% means no effect
Target sequence (Q99816 whole entry, looked up): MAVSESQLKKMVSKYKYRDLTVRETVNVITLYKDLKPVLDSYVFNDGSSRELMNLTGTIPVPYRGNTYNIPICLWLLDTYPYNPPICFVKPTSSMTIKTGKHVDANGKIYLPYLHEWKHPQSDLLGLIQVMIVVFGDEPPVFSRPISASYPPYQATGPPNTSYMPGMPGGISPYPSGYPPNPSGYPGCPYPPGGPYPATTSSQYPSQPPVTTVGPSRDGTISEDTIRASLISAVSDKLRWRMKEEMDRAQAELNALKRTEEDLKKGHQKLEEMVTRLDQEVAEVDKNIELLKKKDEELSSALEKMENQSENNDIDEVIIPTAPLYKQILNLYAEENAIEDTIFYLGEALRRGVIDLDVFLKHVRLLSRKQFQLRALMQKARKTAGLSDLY
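Compounds were pin-transferred onto Tsg101 binding domain (10 uM final) in HEPES pH 7.5 buffer, then FITC-PTAP peptide was added at 50 nM final. After 20 min at RT, polarization reported peptide displacement across a qHTS concentration series.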
PKM2 act: activators of human pyruvate kinase M2; P14618; Potency, µM (series often up to 57.5 µM), without a hit: top-dose activation, hits mostly activators; 0.34% of 260,000 active; purified PKM2, Kinase-Glo ATP luminescence, activation; response scale: 0% is enzyme alone, no compound; also: potency is read from the fitted curve at half-maximal effect; % is scaled to controls: 0 for no effect and ±100 for the full control effect; nearly all actives have a fitted effect of over 55% in size
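Purified hPK-M2 (>95% pure) converted ADP (0.1 mM final) to ATP with 0.5 mM PEP in 50 mM imidazole pH7.2, KCl, MgCl2, Tween 20, BSA; 1 h at room temperature. ATP detected by Kinase-Glo luminescence.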
HeLa tox: HeLa cytotoxicity, CellTiter-Glo readout; shares compounds with PKM2 act; HeLa viability, CellTiter-Glo ATP luminescence, 24 h; activity change, negative = cytotoxicity, % at 57.5 µM; 230 tested, under 10 active; AID 1898; also: % of control where 0% means no effect
Starred values were filed as active, the others as inactive; ? = inconclusive; · = no result given; [ ] = another dose, or the depositor's remark. Unless noted, calls follow the shape of the dose curve; as a rule, active = well fitted curve in the direction sought with a large enough effect; inconclusive = small, poorly fitted or top-dose-only effect, or another doubt; inactive = no such curve, though single readings can be large; an effect the other way counts as inactive or inconclusive.

SMILES	Pin1 inhibitor	A-T KAP1 phos	TSG101-PTAP inh	PKM2 act	HeLa tox
COC(=O)c1[nH]c2ccccc2c1NS(=O)(=O)c1ccc(F)c(C)c1	-7%	4%	-2%	10µM*	-10
O=c1c2ccccc2sn1-c1ccc(S(=O)(=O)N2CCCC2)cc1	-3%	-7%	1%	1.4µM*	0
O=c1c2ccccc2sn1-c1ccc(S(=O)(=O)N2CCCCC2)cc1	3%	·	-2%	·	·
O=c1c2ccccc2nc2sc(Nc3ccc4c(c3)CCC4)nn12	68%	·	·	·	·
Cc1cc2c(s1)c1cnn(Cc3cccc(F)c3F)c(=O)c1n2C	7%	·	·	·	-8
CCn1c(SCC(=O)Nc2cccc(O)c2)nc2c1c(=O)n(C)c(=O)n2C	0%	-5%	2%	1.1µM*	-5
O=S(=O)(c1ccc2c(c1)OCCO2)N1CCN(S(=O)(=O)c2c(F)ccc(O)c2F)CC1	27%	·	·	·	-6
Cc1ccc(NC(=O)Cn2sc3nc(C)cc(C)c3c2=O)c(Cl)c1	3%	-7%	-1%	3.5µM*	?
Cc1cc2c(s1)c1cnn(Cc3ccc(C)c(F)c3F)c(=O)c1n2C	-5%	·	·	·	-10
CC(=O)c1c(C)[nH]c(C(=O)NCc2ccccc2Cl)c1C	16%	-7%	-1%	7.9µM*	-3
N#CC(C#N)=C1c2cc(S(N)(=O)=O)ccc2-c2ccc(S(N)(=O)=O)cc21	2%	-12%	0%	0.71µM*	0
O=S(=O)(NCCNS(=O)(=O)c1c(F)cccc1F)c1ccc2c(c1)OCCO2	-5%	4%	-6%	·	-2
CCn1c(C)nc2cc(C(=O)N/N=C/c3ccc(O)c(O)c3O)ccc21	?	-13%	-2%	3.2µM*	2
COc1ccc(CCNC(=O)NC(C(F)(F)F)C(F)(F)F)cc1OC	8%	-1%	-5%	-1%	·
O=C(CCCn1c(=S)[nH]c2cc3c(cc2c1=O)OCO3)NC1CC1	-9%	-1%	-8%	2.8µM*	-5
Cc1ccc(S(=O)(=O)N2CCN(c3ccc([N+](=O)[O-])c(Sc4nncn4C)c3)CC2)cc1	4%	-5%	2%	0.2µM*	1
CCN(CC)S(=O)(=O)c1ccc(C(=O)Nc2ccc(Cc3ccncc3)cc2)cc1	12%	-1%	1%	3%	·
CC(Sc1ncc(C#N)c(N)n1)C(=O)Nc1ccccc1 (stereo not drawn)	9%	5%	-8%	4.5µM*	-1
CCc1nnc(NC(=O)CSc2nnc(-c3ccc(NS(=O)(=O)c4ccccc4)cc3)o2)s1	12%	0%	-2%	0.79µM*	6
COc1ccc2c(c1)[nH]c1c(=O)n(CCN3CCCC3)cnc12	2%	1%	-3%	3%	·
O=C(c1ccc2c(=O)n(Cc3ccco3)c(=S)[nH]c2c1)N1CCN(Cc2ccccc2)CC1	7%	2%	-4%	0.63µM*	-2
C/C=C/C(=O)N1CC2(CC(c3cccc(NC(=O)CCCCC)c3)=NO2)C[C@H]1C(N)=O (stereo partly drawn)	·	-6%	·	0%	·
CCn1c(=O)sc2cc(NS(=O)(=O)c3ccc(C)cc3)ccc21	0%	·	·	·	·
Cc1cc2c(s1)c1c(C)nn(Cc3ccccc3F)c(=O)c1n2C	·	8%	·	·	-3
Cc1ccc(NC(=O)CSC2=C(C#N)C(c3ccco3)C3=C(CCCC3=O)N2)cc1 (stereo not drawn)	-1%	-2%	-3%	4.5µM*	-3
SMILES	Pin1 inhibitor	A-T KAP1 phos	TSG101-PTAP inh	PKM2 act	HeLa tox
C=C1CCN(C(C)C(=O)OCc2ccc(C)cc2)S(=O)(=O)c2ccccc21 (stereo not drawn)	6%	·	·	·	·
COc1ccc(C2Nc3ccccc3C(=O)N2CCc2ccc(Cl)cc2Cl)cc1COc1ccc(NC(C)=O)cc1 (stereo not drawn)	-5%	·	·	·	·
O=C(NCC1CC1)c1ccc2nc(-c3ccoc3)c(-c3ccoc3)nc2c1	3%	·	·	·	·
O=S(=O)(c1cccc(Cl)c1)N1CCN(S(=O)(=O)c2ccc3c(c2)OCCO3)CC1	0%	-7%	-6%	·	·
COc1cc(F)c(S(=O)(=O)N2CCN(S(=O)(=O)c3ccc4c(c3)OCCO4)CC2)c(F)c1	7%	·	·	·	-8
O=S(=O)(c1ccc2c(c1)OCCO2)N1CCN(S(=O)(=O)c2cccc[n+]2[O-])CC1	2%	·	·	·	6
COc1ccc(NS(=O)(=O)c2ccccc2)cc1NS(=O)(=O)c1ccccc1	-9%	·	·	·	·
COc1ccc(Br)cc1S(=O)(=O)Nc1ncccc1C	8%	1%	-3%	6.3µM*	0
CC1(C)CC(=O)C2=C(C1)NC(SCC(=O)Nc1ccccc1)=C(C#N)C2c1ccco1 (stereo not drawn)	44%	6%	-1%	7%	·
O=S(=O)(c1ccc2c(c1)OCCO2)N1CCN(S(=O)(=O)c2ccccc2F)CC1	-5%	·	·	·	-6
O=S(=O)(c1cccs1)N1CCN(S(=O)(=O)c2cccs2)CC1	-5%	-3%	0%	0.4µM*	-6
Cc1ccc(NS(=O)(=O)c2ccc3c(c2)CCC(=O)N3)cc1C	-10%	1%	-2%	0.79µM*	?
NC(=O)C1CCN(c2ncc(-c3cccc(N4CCCCC4)c3)s2)CC1	-1%	·	·	·	·
COc1ccc(N(C(C)=O)C2SC(=O)N(c3ccccc3)C2=O)cc1 (stereo not drawn)	-5%	·	·	·	·
Cc1cc(C)c2oc(C(=O)NCc3ccccc3)cc(=O)c2c1	-2%	3%	-1%	·	·
Cc1cc(NC(=O)c2cnn3c(C(F)(F)F)cc(-c4ccccc4)nc23)no1	-1%	-5%	-8%	3.5µM*	28
O=C1CCC2=C1C(c1ccccc1Cl)N=C(Nc1nc3ccccc3o1)N2 (stereo not drawn)	5%	·	·	·	·
COc1cccc(NC(=O)CSc2nnc3cc(C)nc(N)n23)c1	0%	1%	0%	1.8µM*	0
CC(=O)N(c1ccccc1)C1SC(=O)N(c2ccccc2)C1=O (stereo not drawn)	-2%	-20%	-3%	0.56µM*	0
Cc1ccc(CCC(=O)Nc2nccs2)o1	-2%	-6%	-1%	20µM*	4
O=S(=O)(NC1CCN(S(=O)(=O)c2ccc3c(c2)OCCO3)C1)c1c(F)cccc1F (stereo not drawn)	-9%	-1%	6%	·	2
COc1ccc2c(c1)c1nnc(SCCN3CCOCC3)nc1n2C	-3%	·	·	·	·
Cc1cc2c(s1)c1cnn(Cc3ccc(C(F)(F)F)cc3F)c(=O)c1n2C	0%	·	·	·	18
COc1ccc(S(=O)(=O)N2CCN(S(=O)(=O)c3ccc4c(c3)OCCO4)CC2)cc1	-13%	-4%	0%	0.22µM*	?
